# Screening data as filed in PubChem.
# Compounds with a hit are over-represented: about 6.5% of the library has one in this group of screens.
# FMDV antiviral = antivirals against foot and mouth disease virus; 410,000 tested, 1.2% active; FMDV antiviral cell-based qHTS; Potency, µM (titrated, usually from 57.9 µM), inactives show at the top dose activity change, negative = inhibition, usual class: inhibitors; AID 1159524; calls by dose curve; tested in HEK293T cells; further: read-out not given here; potency means the concentration at half of the fitted maximal effect; nearly all actives have a fitted effect of over 45% in size
# Vaccinia Venus = vaccinia inhibition (Venus reporter); Potency, µM (titrated, usually from 36.5 µM), for inactives: at the top dose activity change, negative = inhibition, actives largely listed as inhibitors; 330,000 tested, 0.46% active; AID 720580; Vaccinia virus Venus reporter expression, fluorescence; calls by dose curve; tested in A549 cells; further: potency means the concentration at half of the fitted maximal effect; nearly all actives have a fitted effect of over 30% in size
# HCMV inh = blocks human cytomegalovirus replication; HFF cells, HCMV-luciferase reporter, 72 h; active compounds read low; activity change, negative = inhibition, % at 57.5 µM; 410,000 tested, 4.5% active; AID 1259415; in the data active means activity change below about -60%; inconclusive means no clear call, values can overlap the other calls; inactive means above about -39%
#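 Human foreskin fibroblasts infected with luciferase-reporter HCMV at MOI 1 PFU/cell, compounds at two doses. Luciferase measured 72 h post infection; normalized to buffer-only basal and Salinomycin (10uM) controls.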
# VACV mCherry inh = vaccinia inhibition (mCherry reporter); Vaccinia virus mCherry reporter infection, fluorescence; Potency, µM (highest dose often 36.5 µM), for inactives: at the highest dose activity change, negative = inhibition, most hits filed as inhibitors; 310,000 tested, 0.63% active; calls by dose curve; tested in A549 cells; further: potency means the concentration at half of the fitted maximal effect; nearly all actives have a fitted effect of over 35% in size
# Marburg entry inh = inhibitors of Marburg virus binding or cell entry; Marburg virus pseudotyped entry inhibition, cell reporter; Potency, µM (series often up to 37.8 µM), for the others: at the highest dose activity change, negative = inhibition, most hits filed as inhibitors; AID 540276; 300,000 tested, 1.8% active; calls by dose curve; tested in HEK293 cells; further: potency means the concentration at half of the fitted maximal effect
# LASV entry inh = inhibitors of Lassa virus binding or cell entry; AID 540256; 300,000 tested, 1.2% active; Lassa virus pseudotype entry inhibition, cell reporter; Potency, µM (titrated, usually from 37.9 µM), for the others: at the highest dose activity change, negative = inhibition, usual class: inhibitors; calls by dose curve; tested in HEK293 cells; further: potency means the concentration at half of the fitted maximal effect; nearly all actives have a fitted effect of over 50% in size
# * marks the source's active call; other numbers are inactive results; i = inactive; ? = inconclusive; / = no result shown; + = active, no number; [ ] = dose if it differs, or a comment. On the % scale 0 is the no-effect control and ±100 the full control effect.
SMILES,FMDV antiviral,Vaccinia Venus,HCMV inh,VACV mCherry inh,Marburg entry inh,LASV entry inh
CCC1N=C(SC)NC(C)=C1C(=O)c1ccccc1 (centres undefined),-9%,/,-69*,/,-24%,?
O=C(NCc1ccncc1)c1cnn(-c2ncc3c(n2)-c2ccccc2CC3)c1C1CC1,-11%,-8%,/,i,/,/
COc1cc(/C=C/C(=O)OCC(=O)N2CCC(Cc3ccccc3)CC2)ccc1O,32µM*,-14%,-18,i,-9%,?
CC(C)=CCC/C(C)=C/CNC(=O)C[C@H]1C[C@H](C(=O)N(C(C)C)C(C)C)[C@@]2(C)c3[nH]c4ccc(Cl)cc4c3CCN2C1=O,?,?,7,?,/,/
COc1ccc(NC(=O)C2(C)CCN2Cc2ccccc2OC(F)F)cc1OC (centres undefined),-29%,0%,46,10%,/,/
C=C1CC(COc2ccc3c(C)c(Cl)c(=O)oc3c2)(c2ccccc2)OC1=O (centres undefined),22µM*,11µM*,-98*,10µM*,7.1µM*,10µM*
CCNC(=S)N/N=C/c1cccc(OCc2c(F)cccc2Cl)c1,?,-27%,?,-7%,?,9.2µM*
C=CCN1C(c2ccc(Br)cc2)=CS/C1=C(/C#N)c1nnc(N2CCOCC2)n1-c1ccccc1,?,-7%,-80*,-11%,?,?
CC(C)c1ccccc1NC(=S)NC(C)c1ccccc1 (centres undefined),-6%,-15%,-87*,?,?,-29%
CC(C)(C)OC(=O)[C@H](Cc1ccccc1)NC(=O)c1[nH]cnc1C(=O)Nc1ccc(Cl)cc1,?,?,-38,?,/,/
CCOC(=O)c1c(-n2c(C)cc(/C=C3\C(=O)NC(=O)N(C)C3=O)c2C)sc2c1CCCC2,-9%,/,-34,/,?,?
Cc1c(C(=O)OC2CCCC2)[nH]c2c1C(=O)CC(c1ccco1)C2 (centres undefined),?,?,-95*,?,/,/
CCCN1C2=NS(=O)(=O)CCN2c2ccccc21,-9%,-7%,-101*,/,?,20%
Cc1ccc(NC(=O)c2ccncc2)cc1S(=O)(=O)N(C)C,-3%,0%,1,-6%,-16%,-24%
COc1ccc([C@@H]2[C@H](C(=O)N3CCOCC3)CC(=O)N2C(=O)/C=C/c2ccccc2)cc1,/,/,-21,/,/,/
COc1ccc(S(=O)CC(=O)Nc2ccc(Cl)cc2Cl)cc1 (centres undefined),-10%,0%,-66*,-12%,?,2%
O=C(Nc1ccc(Cl)cc1Cl)c1cc(S(=O)(=O)NCc2ccc3c(c2)OCO3)ccc1F,-5%,?,?,?,/,0%[46.1 µM]
CC(C)CCNC(=O)[C@@H](c1ccccc1)N1Cc2ccccc2C1=O,43%,0%,-1,-2%,8%[46.1 µM],1%[46.1 µM]
O=C(NCc1ccccc1)c1ccc(-c2ccc(F)cc2)o1,24%,/,17,/,-3%,6.5µM*
Cc1ccc(/C=C/C(=O)Nc2ccc(S(N)(=O)=O)cc2)o1,-11%,10%,25,-7%,3%,6%
CC(=O)c1ccc(NC(=O)c2cc(S(=O)(=O)N3CCOCC3)ccc2C)cc1,?,1%,-15,-4%,/,-19%[46.1 µM]
CCCSc1nc(N)nc2c1ncn2C1OC(CO)C(O)C1O (centres undefined),-2%,-14%,-70*,i,8%[46.1 µM],?
O=C1[C@@H]2[C@H]3[C@H](O)[C@H](O)CC(=NOC[C@@H](O)COCc4ccco4)[C@@H]3CC[C@H]2C(=O)N1C[C@@H]1CCCO1,/,/,/,/,-1%[14.2 µM],/
Cc1ccc(C(=O)Nc2ccc(-c3nc4ccccc4s3)c(O)c2)c(C)c1,13%,-8%[7.34 µM],-63*,-14%[7.34 µM],/,19%[46.1 µM]
COc1ccc2oc(C(=O)OC(C)C(=O)NC3(C#N)CCCCC3)c(C)c2c1 (centres undefined),-14%,-7%,?,-20%,-6%,10%
CCCCc1c(C)nc(Nc2ccc(OC)cc2)[nH]c1=O,-4%,-6%,-34,-23%,?,7%
CCOC(=O)c1c(NC(=S)NC(=O)c2ccc(Cn3cc(Cl)cn3)o2)sc2c1CCC(C)C2 (centres undefined),17%,28µM*,-71*,20µM*,0%,/
Cc1ncoc1C(=O)N1CCOc2ccc(CN3CCN(c4ccccn4)CC3)cc2C1,-17%,-9%,/,-11%,/,/
